Measured values reported in PubChem BioAssay (NCATS).
Results filed as inconclusive are left out. Where a call stands in place of a potency, no number is given. The source made the active and inactive calls. The call rests on the fitted dose curve; in most records, active means well fitted inhibition curve with a large enough effect; inconclusive means small, poorly fitted or top-dose-only effect; inactive means flat fitted curve, though single readings scatter.

Columns and labels:
Test in all cases: qHTS profiling for inhibitors of Plasmodium falciparum proliferation (AID 504749); further: nearly all actives have a fitted effect of over 60% in size
Details in all cases: P. falciparum in erythrocytes, SYBR Green DNA, 72 h; series mostly up to 28.7 µM
CP247 = system: CP247
How it was run: (§1)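 Infected RBCs, 0.3% parasitemia/2.5% Hct final; cpd 72 h, 37 C, 5% CO2; lysis buffer with saponin/triton/SYBR Green I, o/n RT dark; FI 485/535; norm. to artemisinin (0.29 uM) and DMSO.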

CP250 = system: CP250
How it was run: as §1

CP262 = system: CP262
How it was run: as §1

CP266 = system: CP266
How it was run: as §1

CP268 = system: CP268
How it was run: as §1

CP269 = system: CP269
How it was run: as §1

CP297 = system: CP297
How it was run: as §1

CP315 = system: CP315
How it was run: as §1

CP325 = system: CP325
How it was run: as §1

CP335 = system: CP335
How it was run: as §1

DIV14 = system: DIV14
How it was run: as §1

CP252 = system: CP252
How it was run: as §1

CP256 = system: CP256
How it was run: as §1

CP260 = system: CP260
How it was run: as §1

CP265 = system: CP265
How it was run: as §1

CP286 = system: CP286
How it was run: as §1

CP291 = system: CP291
How it was run: as §1

CP305 = system: CP305
How it was run: as §1

CP329 = system: CP329
How it was run: as §1

DFO2036 = system: DFO2036
How it was run: as §1
Potency means the concentration at half of the fitted maximal effect.

Compound | Potency (CP247) | Potency (CP250) | Potency (CP262) | Potency (CP266) | Potency (CP268) | Potency (CP269) | Potency (CP297) | Potency (CP315) | Potency (CP325) | Potency (CP335) | Potency (DIV14) | Potency (CP252) | Potency (CP256) | Potency (CP260) | Potency (CP265) | Potency (CP286) | Potency (CP291) | Potency (CP305) | Potency (CP329) | Potency (DFO2036)
CN1[C@@H](CC(=O)c2ccccc2)CCC[C@H]1C[C@H](O)c1ccccc1 | inactive | inactive | inactive | inactive | inactive | inactive | inactive | inactive | inactive | inactive | 13.5 µM (active) |  |  |  |  |  |  |  |  | 
c1ccc2sc(SSc3nc4ccccc4s3)nc2c1 | inactive | inactive | inactive |  | inactive | inactive | inactive | inactive | inactive | inactive | inactive | inactive | inactive | inactive | inactive | inactive | inactive | inactive | inactive | inactive
CCCCC[C@H](O)/C=C/[C@@H]1[C@@H](C/C=C\CCCC(=O)O)[C@@H](O)C[C@H]1O | inactive | inactive | inactive | inactive | inactive | inactive | inactive | inactive | inactive |  | inactive | inactive | inactive | inactive | inactive | inactive | inactive | inactive | inactive | inactive
Cc1cc(O)c2ccccc2c1O | inactive |  | inactive | inactive | inactive | inactive | inactive | inactive | inactive |  |  | inactive | inactive | inactive | inactive | inactive | inactive | inactive | inactive | inactive
O=C(O)c1cc(O)c(O)c(O)c1 |  | 5.62 µM (active) |  | inactive | inactive | inactive | inactive | inactive | inactive |  |  | inactive | inactive |  | inactive | inactive | inactive | inactive | inactive | inactive
Nc1c(CC(=O)O)cccc1C(=O)c1ccc(Br)cc1 | inactive | inactive | inactive | inactive | inactive | inactive |  | inactive | inactive | inactive | inactive | inactive | inactive | inactive | inactive | inactive | inactive | inactive | inactive | inactive
Cc1nc2ccccc2n1Cc1ccc(Cl)cc1 |  | inactive |  |  | inactive | inactive | inactive | inactive |  |  | inactive |  |  | inactive |  | inactive | inactive | inactive |  | 
Oc1c(Br)cc(Br)c2cccnc12 | inactive | inactive |  | inactive | inactive | inactive | inactive | inactive | inactive | inactive | inactive | inactive | inactive | inactive | inactive | inactive | inactive | inactive | inactive | inactive
NC(=O)C(c1ccccc1)(c1ccccc1)[C@@H]1CCN(CCc2ccc3c(c2)CCO3)C1 |  | inactive |  | inactive |  | inactive |  | inactive | inactive |  | 7.57 µM (active) |  |  |  |  |  |  |  |  | 
COc1cc(/C=C/C(=O)CC(=O)/C=C/c2ccc(O)c(OC)c2)ccc1O | 8.91 µM (active) | 8.91 µM (active) |  |  |  |  | 13.5 µM (active) |  |  |  | 16.9 µM (active) |  |  |  |  |  |  |  |  | 
CCOc1ccc2nc(S(N)(=O)=O)sc2c1 | inactive | inactive | inactive | inactive | inactive | inactive | inactive | inactive | inactive | inactive | inactive | inactive | inactive | inactive | inactive | inactive |  | inactive | inactive | inactive
O=C1CN(/N=C/c2ccc(-c3ccc([N+](=O)[O-])cc3)o2)C(=O)N1 | 4.47 µM (active) | inactive |  | inactive | inactive | inactive | inactive | inactive | inactive | inactive |  | inactive | inactive | inactive | inactive | inactive | inactive | inactive | inactive | inactive
C[S+](CC[C@H](N)C(=O)O)C[C@H]1O[C@@H](n2cnc3c(N)ncnc32)[C@H](O)[C@@H]1O (some centres undefined) |  |  | inactive |  | inactive | inactive | inactive | inactive | inactive | inactive | inactive | inactive |  | inactive |  | inactive | inactive | inactive | inactive | 
O=c1[nH]c2ccccc2n1CCCN1CCN(C(c2ccccc2)c2ccccc2)CC1 |  |  | inactive |  |  |  |  | inactive |  |  | 13.5 µM (active) |  |  |  |  |  |  |  |  | 
CC(N)C(=O)OC(C)(C)Cc1ccc(Cl)cc1 (centres undefined) |  | inactive | inactive | inactive |  |  | 9.53 µM (active) | inactive |  |  | 9.53 µM (active) |  | inactive |  |  |  |  |  |  | 
CN1CCN(c2cc3c(nn2)Oc2ccccc2N3C)CC1 | inactive | inactive | inactive |  | inactive | inactive | inactive | inactive | inactive | inactive | inactive | inactive | inactive | inactive | inactive | inactive | inactive | inactive | inactive | inactive
